Experiment [1] can be described thus: AP1 Signaling Pathway (AID 357; active means well fitted curve in either direction with a large enough effect, not every such curve was filed as active; further: on the % scale 0 is the no-effect control and ±100 the full control effect). The note with it: ME-180 AP-1-bla reporter, EGF-induced, beta-lactamase ratio, 5 h; at 17.2 µM (top of the series). In a few lines: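 AP-1-bla ME-180 cells with beta-lactamase reporter under AP-1 response element, stimulated with EC50 EGF; compounds titrated, 5 hours at 37 degrees Celsius. CCF4 read at 460/530 nm ratio; positive and negative modulators judged by AC50.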

Experiment [2] is described as follows: NFAT Signaling Pathway (AID 444; active means well fitted curve in either direction with a large enough effect, not every such curve was filed as active;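 further: carbachol stimulus at about its EC50 of 1 µM final; on the % scale 0 is the no-effect control and ±100 the full control effect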). As to conditions: Jurkat NFAT-bla M1, carbachol, beta-lactamase ratio, 5 h; at 17.2 µM (top of the series). In a few lines: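 Jurkat cells carrying an NFAT-driven β-lactamase reporter and co-transfected muscarinic M1 receptor were treated with compound plus carbachol (1 uM final, an EC50 level) for 5 h at 37 °C. CCF4 loading followed for 1 h at RT; 460/530 nm ratio gave %activity.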

The nature of experiment [3]: Stat Signaling Pathway (AID 446; active means well fitted curve in either direction with a large enough effect, not every such curve was filed as active;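 further: ME-180 cervical cancer cells given 40 pM IL-6 alongside compound; SIE-controlled beta-lactamase reporter measured as 460/530 nm FRET emission ratio; on the % scale 0 is the no-effect control and ±100 the full control effect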). As to conditions: ME-180 SIE beta-lactamase reporter, IL-6 stimulated, 5 h; at 17.2 µM (top of the series). In outline: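 ME-180 cells carrying a SIE-driven beta-lactamase reporter are stimulated with 40 pM IL-6 for 5 h at 37C in the presence of compound. The 460/530 nm FRET substrate ratio is read after 2.5 h at RT. Data are normalised to 300 pM IL-6 and to 125 nM JAK inhibitor controls.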

Experiment [4] addresses Glucocorticoid receptor (Homo sapiens) (UniProt P04150). Description: GR-GFP Redistribution (AID 450;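 active means compounds whose dose series gives a full or clear partial fitted curve of increased nuclear translocation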; further: potency means the concentration at half of the fitted maximal effect). As to conditions: U2OS GR-GFP nuclear translocation, laser cytometry, 2 h.
Experiment [5] has the same target. Put plainly: GR-EFC Redistribution (AID 451; calls by dose curve; further: potency means the concentration at half of the fitted maximal effect). As to conditions: CHO-K1 GR-EFC translocation, beta-gal luminescence, 2 h. In outline: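 CHO-K1 cells stably expressing nuclear-localized β-gal enzyme acceptor and GR fused C-terminally to the enzyme donor fragment; ligand-driven nuclear translocation restores β-gal by complementation. Compounds titrated up to 46 uM final, 2 h at 37 °C; luminescence read.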

Experiment [6] addresses Mitogen-activated protein kinase 10 (Mus musculus) (UniProt Q61831). Description: JNK3 AlphaScreen Assay (AID 530; active means well fitted curve in either direction with a large enough effect, not every such curve was filed as active;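 further: kinase came from lysate of stimulated human HepG2 cells; signal reports phosphorylation of biotinylated GST-cJun 1-79 at Ser73 with 10 µM ATP; on the % scale 0 is the no-effect control and ±100 the full control effect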). In outline:
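JNK3 came from HepG2 lysates pre-activated with IL-1beta and TNF-alpha and phosphorylated biotinylated GST-cJun (1-79) at 10 uM ATP, pH 7.6, room temperature. Compounds were titrated. AlphaScreen signal used anti-phospho-cJun (Ser73) antibody.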
For orientation: Bead proximity is the source of the signal in Alpha formats.

Experiment [7] has as its target 3',5'-cyclic-AMP phosphodiesterase 4B (Homo sapiens) (UniProt Q07343). Put plainly: qHTS Assay for Inhibitors of PDE-IV (AID 607; active means well fitted activation curve with a large enough effect in the main read-out, with a control signal flat, not every such curve was filed as active; further: % of control where 0% means no effect). In outline:
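HEK293 ACTOne cells with CNG channel (1000/well), endogenous PDE4; membrane potential dye, compounds up to 22.9 uM final. Fluorescence Ex 535/Em 590; RO 20-1724 (100 uM final) as reference.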
(In general: qHTS replaces the single test concentration by a dilution series.)

Experiment [8] in a line: qHTS Assay for Lipid Storage Modulators (AID 1519; calls by dose curve). As to conditions: Drosophila S3 cells, BODIPY lipid droplet/cell ratio, laser cytometry, cells loaded with oleic acid. In a few lines: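 Cells seeded at 5,000 per well were treated with compounds over a concentration series and loaded with oleic acid (400 uM, as added). Lipid droplet fluorescence (488 nm excitation, 500-530 nm channel) was read by laser-scanning cytometry and normalized to 20 uM Triacsin C.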

In experiment [9] the target is Ubiquitin carboxyl-terminal hydrolase 1 (Homo sapiens) (UniProt O94782). Put plainly: Inhibitors of USP1/UAF1: Pilot qHTS (AID 504865).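 Further: rhodamine fluorescence freed from ubiquitin-rhodamine substrate followed over time; top concentration of the series differs between compounds; on the % scale 0 is the no-effect control and ±100 the full control effect; nearly all actives have a fitted effect of over 35% in size.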 In a few lines:
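USP1/UAF1 complex (1nM) preincubated with compound 15 min at room temperature, then Ub-Rho substrate (150nM final) added. Fluorescence read kinetically at 480/540 nm, 6 reads every 60 seconds. Buffer: 50mM HEPES pH 7.8, 0.5mM EDTA, 0.1 mg/ml BSA, 1mM TCEP, 0.01% Tween-20.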

The target in experiment [10] is DNA dC->dU-editing enzyme APOBEC-3G (Homo sapiens) (UniProt Q9HC16). Description: qHTS for inhibitors of Vif-A3G interactions: Validation (AID 588379). Further: 0% is about no effect. In outline:
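HeLa cells stably expressing Vif and A3G-eYFP, 700 cells/well, incubated overnight at 37 deg C, then exposed to compound overnight at 37 deg C. Inhibition of Vif-mediated degradation read as increased yellow fluorescence (Ex 488/Em 500-530) by laser-scanning cytometry.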

Experiment [11] has as its system Zika virus NS2B-NS3 protease. Description: Primary screen GU AMC qHTS for Zika virus inhibitors (AID 1347154).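 Further: 0% = no-inhibitor control and -100% = no-enzyme control; nearly all actives have a fitted effect of over 70% in size.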 In a few lines: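 Unlinked Zika NS2B hydrophilic domain/NS3 protease domain noncovalent complex (25 nM final) in 10 mM Tris-HCl pH 8.0, 0.01% Tween 20, with AMC peptide substrate. Fluorescence (ex 340, em 450 nm) change over 15 min, room temperature; percent inhibition fitted to 4-parameter Hill equation.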

Experiment [12] can be described thus: Primary qHTS for small molecule stabilizers of the endoplasmic reticulum resident proteome: Secreted ER Calcium Modulated Protein (SERCaMP) assay (AID 1508630). Further: on the % scale 0 is the no-effect control and ±100 the full control effect. In a few lines: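 GLuc-SERCaMP-expressing SH-SY5Y cells, pretreated 16 h with compound, are challenged with thapsigargin to empty ER calcium stores; after 4 h, coelenterazine is added directly to the medium and luminescence is imaged.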

Experiment [13] deals with Rap guanine nucleotide exchange factor 3 (Homo sapiens) (UniProt O95398). Description: Confirmatory qHTS for antagonist of cAMP-regulated guanine nucleotide exchange factor 3 (EPAC1) (AID 1645880).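 Further: plate controls were DMSO only for no effect and full effect of the ATA control for full effect; nearly all actives have a fitted effect of over 55% in size.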 In outline:
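Nucleotide exchange uses 100 nM EPAC1, 250 nM RAP1B-BODIPY-GDP and 50 uM GDP, with compounds in a concentration-titration series. After 5 min at room temperature, fluorescence (480 nm ex/540 nm em) is read every 5 min for 30 min. Data are normalized to control ATA and DMSO.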

Experiment [14] shares this target. Put plainly: Confirmatory qHTS for agonist of cAMP-regulated guanine nucleotide exchange factor 3 (EPAC1) (AID 1645881).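 Further: EPAC1 catalysed release of BODIPY-GDP from Rap1B seen as fluorescence loss; 100% = effect of cAMP agonist control; nearly all actives have a fitted effect of over 75% in size.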
In experiment [15] the target is Rap guanine nucleotide exchange factor 4 (Homo sapiens) (UniProt Q8WZA2). Description: Confirmatory qHTS for agonist of cAMP-regulated guanine nucleotide exchange factor 4 (EPAC2) (AID 1645884).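 Further: nucleotide exchange releases bodipy-GDP from Rap1 and this lowers its fluorescence; on the % scale 0 is the no-effect control and ±100 the full control effect; nearly all actives have a fitted effect of over 65% in size.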
Chain of Rap guanine nucleotide exchange factor 4 (Homo sapiens) (Q8WZA2 whole entry, looked up): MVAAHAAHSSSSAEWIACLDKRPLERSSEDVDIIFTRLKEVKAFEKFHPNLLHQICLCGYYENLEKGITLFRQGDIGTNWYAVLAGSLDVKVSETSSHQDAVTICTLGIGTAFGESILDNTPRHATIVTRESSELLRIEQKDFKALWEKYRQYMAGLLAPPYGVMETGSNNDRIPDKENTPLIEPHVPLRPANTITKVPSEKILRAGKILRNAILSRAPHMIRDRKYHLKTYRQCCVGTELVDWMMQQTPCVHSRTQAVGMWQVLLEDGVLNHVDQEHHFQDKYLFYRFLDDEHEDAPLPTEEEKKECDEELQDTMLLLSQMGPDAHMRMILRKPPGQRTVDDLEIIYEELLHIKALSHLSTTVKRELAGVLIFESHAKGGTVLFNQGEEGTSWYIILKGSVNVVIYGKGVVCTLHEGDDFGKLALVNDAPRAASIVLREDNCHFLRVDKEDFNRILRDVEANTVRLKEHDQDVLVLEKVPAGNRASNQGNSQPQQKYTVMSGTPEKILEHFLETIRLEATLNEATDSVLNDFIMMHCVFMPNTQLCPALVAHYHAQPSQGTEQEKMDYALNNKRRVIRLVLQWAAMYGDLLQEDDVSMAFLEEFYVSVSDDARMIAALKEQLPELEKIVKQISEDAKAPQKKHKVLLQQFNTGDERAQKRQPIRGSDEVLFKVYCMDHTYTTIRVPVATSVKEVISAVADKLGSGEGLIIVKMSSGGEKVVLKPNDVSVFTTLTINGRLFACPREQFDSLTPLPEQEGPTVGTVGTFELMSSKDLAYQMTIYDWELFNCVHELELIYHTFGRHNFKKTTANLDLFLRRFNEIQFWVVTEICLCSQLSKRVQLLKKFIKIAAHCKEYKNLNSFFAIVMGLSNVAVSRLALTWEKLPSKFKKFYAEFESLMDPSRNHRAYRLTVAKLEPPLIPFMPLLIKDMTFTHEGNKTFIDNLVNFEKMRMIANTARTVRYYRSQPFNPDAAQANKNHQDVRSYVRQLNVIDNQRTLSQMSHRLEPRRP
The target is the same in experiment [16]. Put plainly: Confirmatory qHTS for antagonist of cAMP-regulated guanine nucleotide exchange factor 4 (EPAC2) (AID 1645885). Further: on the % scale 0 is the no-effect control and ±100 the full control effect; nearly all actives have a fitted effect of over 25% in size.
For experiment [17], the target named is Cytochrome P450 1A2 (Homo sapiens) (UniProt P05177). Put plainly: p450-cyp1a2 (AID 410; calls by dose curve; further: potency means the concentration at half of the fitted maximal effect;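 on activity change, negative = inhibition: -100% = full effect of reference inhibitor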). In a few lines: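 Inhibition was calculated relative to 57 uM furafylline (full inhibition). The reaction used human CYP1A2 at 20nM with Luciferin-ME at its Km, 100uM, driven by an NADPH-regenerating system for 60 min at room temperature.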
Chain of Cytochrome P450 1A2 (Homo sapiens) (P05177 whole entry, looked up): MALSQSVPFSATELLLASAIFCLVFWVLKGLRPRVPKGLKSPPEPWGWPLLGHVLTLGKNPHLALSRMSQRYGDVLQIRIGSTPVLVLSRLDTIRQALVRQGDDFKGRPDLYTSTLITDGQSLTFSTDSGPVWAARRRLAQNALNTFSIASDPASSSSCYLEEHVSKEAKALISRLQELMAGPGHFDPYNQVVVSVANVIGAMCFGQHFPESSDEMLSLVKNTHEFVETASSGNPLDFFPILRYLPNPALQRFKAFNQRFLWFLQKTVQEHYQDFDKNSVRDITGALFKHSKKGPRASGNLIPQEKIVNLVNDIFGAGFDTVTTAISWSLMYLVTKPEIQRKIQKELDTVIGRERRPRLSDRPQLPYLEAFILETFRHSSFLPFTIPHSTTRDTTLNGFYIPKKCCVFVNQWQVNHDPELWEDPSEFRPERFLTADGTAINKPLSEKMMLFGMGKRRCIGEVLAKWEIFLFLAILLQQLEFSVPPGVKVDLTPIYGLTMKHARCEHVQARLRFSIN
For experiment [18], the target named is Cytochrome P450 2D6 (Homo sapiens) (UniProt P10635). Put plainly: qHTS Assay for Inhibitors and Substrates of Cytochrome P450 2D6 (AID 891). Further: potency means the concentration at half of the fitted maximal effect; nearly all actives have a fitted effect of over 60% in size. In outline: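 Human CYP2D6 (5 nM) with 30 uM Luciferin-ME EGE (at Km) in 100 mM KPO4, compound preincubated 10 min, then NADPH regeneration system for 60 min at room temperature. Luciferin read by luminescence; normalized to 1.43 uM quinidine.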
Chain of Cytochrome P450 2D6 (Homo sapiens) (P10635 whole entry, looked up): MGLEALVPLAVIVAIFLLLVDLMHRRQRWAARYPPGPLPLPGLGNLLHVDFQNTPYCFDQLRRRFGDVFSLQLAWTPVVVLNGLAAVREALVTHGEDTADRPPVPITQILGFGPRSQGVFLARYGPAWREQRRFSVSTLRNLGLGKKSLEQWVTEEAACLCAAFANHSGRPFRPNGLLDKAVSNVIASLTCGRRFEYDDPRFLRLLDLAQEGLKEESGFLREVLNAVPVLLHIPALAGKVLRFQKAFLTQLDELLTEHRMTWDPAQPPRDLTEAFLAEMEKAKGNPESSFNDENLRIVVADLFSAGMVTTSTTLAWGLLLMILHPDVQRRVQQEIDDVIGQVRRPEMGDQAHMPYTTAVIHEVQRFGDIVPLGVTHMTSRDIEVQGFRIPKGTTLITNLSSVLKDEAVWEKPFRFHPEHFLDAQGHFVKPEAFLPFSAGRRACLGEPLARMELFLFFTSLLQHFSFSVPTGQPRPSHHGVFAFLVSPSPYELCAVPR

[19] abbreviates: measured here: cell count channel max response.
Setting [20] is: measured here: lipid channel max response.

SMILES strings stand for the structures. Values joined by “and” are separate entries in the source; they are usually repeats but may differ in a detail not shown here. Equal values may be shown once. Records with an inconclusive call do not appear. Active and inactive are the calls of the source. Unless noted, the call rests on the fitted dose curve; in most records, active means well fitted curve in the direction sought with a large enough effect; inconclusive means small, poorly fitted or top-dose-only effect, or another doubt; inactive means no such curve, though single readings can be large; an effect the other way counts as inactive or inconclusive. A value given as a limit tells only on which side of the number the result lay.

Chain of DNA dC->dU-editing enzyme APOBEC-3G (Homo sapiens) (Q9HC16 whole entry, looked up): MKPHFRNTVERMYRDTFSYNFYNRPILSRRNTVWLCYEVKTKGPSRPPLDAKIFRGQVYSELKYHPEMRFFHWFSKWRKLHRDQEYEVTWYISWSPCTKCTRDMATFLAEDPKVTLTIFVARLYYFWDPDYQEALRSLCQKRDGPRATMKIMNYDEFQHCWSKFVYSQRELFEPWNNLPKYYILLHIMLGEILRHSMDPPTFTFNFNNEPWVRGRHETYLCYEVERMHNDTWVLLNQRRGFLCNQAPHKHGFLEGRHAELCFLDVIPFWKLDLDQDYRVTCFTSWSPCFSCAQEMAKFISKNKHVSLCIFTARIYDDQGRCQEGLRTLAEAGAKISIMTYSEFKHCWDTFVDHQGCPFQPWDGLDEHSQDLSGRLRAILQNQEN
Chain of Ubiquitin carboxyl-terminal hydrolase 1 (Homo sapiens) (O94782 whole entry, looked up): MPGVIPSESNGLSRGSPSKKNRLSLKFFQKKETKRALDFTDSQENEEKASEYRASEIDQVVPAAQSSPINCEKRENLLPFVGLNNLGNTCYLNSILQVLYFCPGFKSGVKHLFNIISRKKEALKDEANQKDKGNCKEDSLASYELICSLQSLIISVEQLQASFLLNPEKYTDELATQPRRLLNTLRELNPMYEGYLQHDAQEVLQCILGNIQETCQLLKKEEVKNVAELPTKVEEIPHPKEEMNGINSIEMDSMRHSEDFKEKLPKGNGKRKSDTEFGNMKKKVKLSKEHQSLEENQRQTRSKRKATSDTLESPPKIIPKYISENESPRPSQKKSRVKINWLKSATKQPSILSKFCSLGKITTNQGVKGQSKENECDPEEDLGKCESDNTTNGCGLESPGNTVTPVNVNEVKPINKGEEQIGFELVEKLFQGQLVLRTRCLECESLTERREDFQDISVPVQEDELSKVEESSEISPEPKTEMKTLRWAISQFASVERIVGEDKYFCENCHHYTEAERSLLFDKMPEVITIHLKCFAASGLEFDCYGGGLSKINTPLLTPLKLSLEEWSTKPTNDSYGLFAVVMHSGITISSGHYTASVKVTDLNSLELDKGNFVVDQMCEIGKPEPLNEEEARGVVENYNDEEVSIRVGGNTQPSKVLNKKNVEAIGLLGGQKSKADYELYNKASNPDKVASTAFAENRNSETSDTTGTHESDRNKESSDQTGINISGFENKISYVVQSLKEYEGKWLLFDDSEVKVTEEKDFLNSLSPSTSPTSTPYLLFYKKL
Chain of 3',5'-cyclic-AMP phosphodiesterase 4B (Homo sapiens) (Q07343 whole entry, looked up): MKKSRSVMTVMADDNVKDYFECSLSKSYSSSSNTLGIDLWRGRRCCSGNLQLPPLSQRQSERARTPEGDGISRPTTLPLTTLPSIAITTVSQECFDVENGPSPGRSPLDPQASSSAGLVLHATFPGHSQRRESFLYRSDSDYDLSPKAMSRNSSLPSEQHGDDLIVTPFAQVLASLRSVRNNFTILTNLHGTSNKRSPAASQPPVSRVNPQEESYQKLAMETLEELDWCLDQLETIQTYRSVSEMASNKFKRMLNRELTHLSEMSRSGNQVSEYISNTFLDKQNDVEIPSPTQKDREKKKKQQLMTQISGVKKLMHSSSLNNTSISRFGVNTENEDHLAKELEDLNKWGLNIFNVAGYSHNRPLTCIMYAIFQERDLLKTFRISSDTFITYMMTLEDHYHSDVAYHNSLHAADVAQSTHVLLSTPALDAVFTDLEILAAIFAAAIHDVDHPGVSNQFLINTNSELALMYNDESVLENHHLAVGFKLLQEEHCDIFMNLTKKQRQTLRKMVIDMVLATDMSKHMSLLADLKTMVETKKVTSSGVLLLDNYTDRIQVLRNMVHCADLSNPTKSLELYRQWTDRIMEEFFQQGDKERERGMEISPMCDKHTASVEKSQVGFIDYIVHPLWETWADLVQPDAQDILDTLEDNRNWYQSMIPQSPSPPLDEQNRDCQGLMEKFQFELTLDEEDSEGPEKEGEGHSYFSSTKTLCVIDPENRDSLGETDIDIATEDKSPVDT
Chain of Glucocorticoid receptor (Homo sapiens) (P04150 whole entry, looked up, the tested form may be a part): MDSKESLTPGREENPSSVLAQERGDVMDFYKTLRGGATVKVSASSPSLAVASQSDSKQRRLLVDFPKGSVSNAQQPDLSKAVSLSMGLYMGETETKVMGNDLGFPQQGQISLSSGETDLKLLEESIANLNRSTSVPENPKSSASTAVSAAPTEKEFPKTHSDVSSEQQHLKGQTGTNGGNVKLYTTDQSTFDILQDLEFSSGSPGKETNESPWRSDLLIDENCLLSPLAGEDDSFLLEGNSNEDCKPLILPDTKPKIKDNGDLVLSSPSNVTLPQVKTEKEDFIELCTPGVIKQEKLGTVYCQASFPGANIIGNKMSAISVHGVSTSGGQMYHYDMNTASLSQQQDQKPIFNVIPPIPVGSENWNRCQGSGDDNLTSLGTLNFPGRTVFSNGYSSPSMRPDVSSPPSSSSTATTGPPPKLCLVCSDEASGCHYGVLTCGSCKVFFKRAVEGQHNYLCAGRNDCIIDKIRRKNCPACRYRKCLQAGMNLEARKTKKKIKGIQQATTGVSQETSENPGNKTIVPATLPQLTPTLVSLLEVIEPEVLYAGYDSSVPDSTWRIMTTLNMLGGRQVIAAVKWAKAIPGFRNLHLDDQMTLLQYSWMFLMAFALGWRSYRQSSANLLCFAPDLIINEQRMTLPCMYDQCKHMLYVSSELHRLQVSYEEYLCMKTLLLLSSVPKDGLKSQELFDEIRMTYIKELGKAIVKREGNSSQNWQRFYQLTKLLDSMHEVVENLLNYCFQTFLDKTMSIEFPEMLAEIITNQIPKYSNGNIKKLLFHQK

With `CN(C)CCCSC(=N)N`, the activity change, negative = inhibition in experiment [1] was 2.97% (inactive); in experiment [2], -13.3% (inactive); in experiment [8] (at 25.7 µM (top of the series)), -2.91% (inactive); in experiment [8] (at 57.5 µM (top of the series)), 3.5% (inactive). Further, the activity, negative = inhibition in experiment [3] is -1.52% (inactive). The Potency in [4] was > 20.6 µM (inactive) and > 46 µM (inactive); in experiment [5], > 20.6 µM (inactive) and > 46 µM (inactive). Also, the Potency result in experiment [6], in [7], in [9], in [10], in experiment [11] and in [12] was “inactive” in each case. Moreover, the Potency entry in experiment [13] and in experiment [16] was “inactive” in each case. Also, the max response in experiment [8] (setting [19]) is -7.27% and -5.75%; in experiment [8] (setting [20]) it was -5.95% and 13.8%. In addition, the outcome in [14] and in [15] was inactive.
In the case of `CC(C)NC[C@@H](O)COc1ccc(COCCOC(C)C)cc1`, the activity change, negative = inhibition was -0.912% (inactive) in experiment [1], 3.53% (inactive) in experiment [2], -1.04% (inactive) in experiment [8] (at 25.7 µM (top of the series)) and 0.281% (inactive) in experiment [8] (at 57.5 µM (top of the series)). For the same compound, the Potency entry in experiment [17], in experiment [6], in [7], in experiment [9], in experiment [10] and in experiment [11] was “inactive” each time. Further, the Potency entry in experiment [12] was “inactive”. Also, the activity, negative = inhibition in experiment [3] is 15.4% (inactive). Besides, the Potency in [4] is > 20.6 µM (inactive) and > 46 µM (inactive); in [5], > 20.6 µM (inactive) and > 46 µM (inactive). Also, the max response in experiment [8] (setting [19]) is 2.54% and -5.68%; in experiment [8] (setting [20]), 6.08% and -6.81%.
Regarding `OC[C@H]1O[C@@H](n2cnc3c(NC4CCCC4)nc(Cl)nc32)[C@H](O)[C@@H]1O`, the Potency entry in experiment [11] and in experiment [12] was “inactive” throughout.
On to `CC(C)NC[C@H](O)c1ccc2ccccc2c1`, for which the activity change, negative = inhibition in experiment [1] is 1.15% (inactive); in experiment [2] it was -18.4% (inactive); in [8] (at 25.7 µM (top of the series)) it was -2.39% (inactive); in experiment [8] (at 57.5 µM (top of the series)), -0.481% (inactive). The Potency in experiment [17] was 10 µM (active) and 12.6 µM (active); in [4], > 20.6 µM (inactive) and > 46 µM (inactive); in experiment [5] it was > 20.6 µM (inactive) and > 46 µM (inactive); in experiment [18] it was 3.16 µM (active). The activity, negative = inhibition in experiment [3] was -5.4% (inactive). Moreover, the Potency result in [6], in experiment [7], in experiment [9], in experiment [10], in experiment [11] and in experiment [12] was “inactive” in each case. In addition, the max response in experiment [8] (setting [19]) is 2.13% and 8.48%; in experiment [8] (setting [20]), -2.74% and 9.7%.
